In PubChem BioAssay AID431 (Sanford-Burnham Center for Chemical Genomics, 2006) one finds cytotoxicity data, which are given here for 60 compounds.

Hit rate of the full screen: of about 63,000 compounds, about 1,100 (1.7%) were called active.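 How the source made its calls: active means compounds whose percent cytotoxicity in the single-dose primary screen, scaled between solvent and toxic-drug controls, exceeds 50; inactive means the rest.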 Many of the other results were omitted from the sample, so actives are more common in it than they were. Measured potencies and affinities stand elsewhere.

This test in a line: cytotoxicity in KRAS-transformed pancreatic duct cells, primary screen, cell-based, fluorescence, HTS (AID 431).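 Further: 0% = DMSO solvent wells and 100% = doxorubicin-treated wells.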 The following applies: HPDE-C7K KRASV12 cells, Alamar Blue viability, 48 h; at 10 µM; stronger effect = higher value.
Consider `Clc1ccc(-c2ccc(-c3nn4c(-c5ccco5)nnc4s3)o2)cc1`, for which the cytotoxicity was -10% (inactive). To `c1coc(-c2nnc(SCc3cn4ccccc4n3)o2)c1` belongs -5.9% (inactive).

Take `OC1C=CSc2nc3ccccc3n21` (stereo not given): the cytotoxicity was -17.8% (inactive). To `Cc1cccc(NC(=O)c2cnc3sccn3c2=O)c1C` belongs 0.5% (inactive).

On to `C=CCn1c(N)c(C(=O)Nc2ccccc2)c2nc3ccccc3nc21`, for which the cytotoxicity was 60.6% (active). For `CCCCN1Cc2cc(C(=O)c3cc(F)ccc3O)cnc2NC1=O`, the cytotoxicity is 6.7% (inactive).

Regarding `CCOC(=O)C1C(c2cccc(Cl)c2Cl)NC(=O)NC1(O)C(F)(F)F` (stereo not given), the cytotoxicity is 10.1% (inactive). As to `CCN(C(=O)COc1ncnc2ccc(Br)cc12)C1CCS(=O)(=O)C1` (stereo not given), the cytotoxicity was -5.5% (inactive). With `N#CCCN(CCC#N)C(=O)c1ccc2c(c1)OCO2`, the cytotoxicity was -3.2% (inactive). To `CC(C)c1nc(N2CCN(C(=O)c3ccco3)CC2)c2c3c(sc2n1)CCCC3` belongs -14.3% (inactive); to `CCCCOC(=O)CSc1nc(N)c(C#N)c(-c2ccc(OC)cc2)c1C#N`, -26.1% (inactive); to `Cc1cccc(-n2c(Cc3cc(=O)[nH]c(=O)[nH]3)nnc2SCC(=O)NCc2ccco2)c1`, -4.5% (inactive). Consider `C=CCn1c(COc2cccc3ccc(C)nc23)nnc1SCC(=O)OC`, for which the cytotoxicity is 6.8% (inactive).

As to `O=C(NCc1ccncc1)c1ccc(Br)o1`, the cytotoxicity is -21.6% (inactive). In the case of `COc1cccc(C2/C(=C(\O)c3ccc(OC)c(OC)c3)C(=O)C(=O)N2c2cc(C)on2)c1` (stereo not given), the cytotoxicity was 19.3% (inactive). For `CCOCCOC(=O)c1[nH]c2c(c1C)C(=O)CC(c1ccc(N(C)C)cc1)C2` (stereo not given), the cytotoxicity is 5.2% (inactive). To `CCn1c2ccccc2c2cc(NC(=O)c3ccco3)ccc21` belongs 66.2% (active). For the compound `CCOC(=O)N1CCC(NC(=O)C2=C(C)C(=O)OC23CCC(C)CC3)CC1` (stereo not given), the cytotoxicity was -10.3% (inactive). For `O=C(O)c1cccc(Cn2cc(Br)cn2)c1` the value was -3.7% (inactive); for `Cc1nnc(SCc2cc(=O)[nH]c(Nc3nc(C)c4ccccc4n3)n2)s1`, 3.9% (inactive); for `O=C(NCc1ccco1)c1ccc2c(c1)C(=O)c1ccccc1-2`, 5.3% (inactive). For `COc1ccc(OC)c2c(N)c(C#N)c(C(F)(F)C(F)(F)F)nc12` the value was 2.9% (inactive); for `CCc1cccc(Nc2cc(C)nc3ncnn23)c1`, -4.4% (inactive).

Turning to `Cc1ccc2[nH]c3c(N4CCOCC4)ncnc3c2c1`, the cytotoxicity was 16.2% (inactive). Turning to `CCOc1ccccc1C1CC(=O)Nc2cc3c(cc21)OCCO3` (stereo not given), the cytotoxicity was 48.6% (inactive). To `N#Cc1c(NC(=O)CSc2nnnn2C2CCCC2)sc2c1CCCC2` belongs 50.4% (active); to `CCOC(=O)Cn1nnnc1C(CC)N(Cc1cccs1)Cc1cc2cc(C)ccc2[nH]c1=O` (stereo not given), -3.3% (inactive); to `CCCC(=O)N1CCN(S(=O)(=O)c2cc(Cl)ccc2OC)CC1`, -3.6% (inactive).

Turning to `COc1cc2c(cc1NC(=O)CN1C(=O)NC3(CCc4ccccc43)C1=O)oc1ccccc12` (stereo not given), the cytotoxicity was 55% (active). For `CN1CCN(c2nc(-c3ccccc3)nc3c2oc2ccccc23)CC1` the value was 24.2% (inactive). Consider `CC(C)(C)NC(=O)NC(=O)COC(=O)COc1ccc2c(c1)CCC2`, for which the cytotoxicity is -4.8% (inactive). Consider `COc1cc(C2C(C(=O)OC(C)C)=C(C)Nc3ncnn32)cc(OC)c1OC` (stereo not given), for which the cytotoxicity was 3.4% (inactive).

With `CCOC(=O)c1c(C)oc2c1cc(O)c1ccccc12`, the cytotoxicity was 14% (inactive).

In the case of `Cc1ccc(Nc2nc(N3CCOCC3)nc(N3CCOCC3)n2)cc1`, the cytotoxicity is 10.2% (inactive).

With `O=S(=O)(c1ccc(-c2cn3ccccc3n2)cc1)N1CCOCC1`, the cytotoxicity was -9.8% (inactive). Take `CCCn1c(SCC(=O)NC(=O)NCc2ccco2)n[nH]c1=O`: the cytotoxicity was -2.3% (inactive). Turning to `CC1CCc2nc(NC(=O)CN3CCN(c4ccccc4)CC3)sc2C1` (stereo not given), the cytotoxicity was -5.6% (inactive).

As for `Fc1ccc(CN2CCCCCCC2)c(F)c1`, the cytotoxicity was 4.9% (inactive). To `CCCCCC(=O)O[C@]1(C(C)=O)CC[C@H]2[C@@H]3CCC4=CC(=O)CC[C@]4(C)[C@H]3CC[C@@]21C` belongs 118% (active).

As for `CCOC(=O)C1=C(N)n2c(s/c(=C\c3ccco3)c2=O)=C(C(=O)OC(C)C)C1c1ccco1` (stereo not given), the cytotoxicity is 0.1% (inactive). For `COc1ccccc1NS(=O)(=O)c1ccc(NC(C)=O)cc1` the value was 1.6% (inactive).

Turning to `Cc1cccc2cc(CN(CC3CCCO3)C(=O)c3ccncc3)c(=O)[nH]c12` (stereo not given), the cytotoxicity is 7.7% (inactive). Regarding `C#CCSC1=C(C#N)C(c2cccs2)C(C(=O)OCC)=C(C)N1` (stereo not given), the cytotoxicity is 53.6% (active). To `O=C(C1CCN(S(=O)(=O)Cc2ccccc2)CC1)N1CCN(c2ncccn2)CC1` belongs 11.4% (inactive); to `COCCSc1ccccc1C(=O)Nc1cc(C)on1`, 85.8% (active). For `CCc1ccc2c(COC(=O)c3n[nH]c4ccccc34)cc(=O)oc2c1` the value was 17.5% (inactive); for `COc1cc(-c2nc3cnccc3n2C)cc(OC)c1OC`, -11.3% (inactive); for `Cc1ccc(-n2c(N)c(-c3nc4ccccc4n3C)sc2=S)cc1`, 9.5% (inactive). For `CN(CC(=O)N1CCc2ccccc21)S(=O)(=O)c1ccc(Cl)cc1` the value was 1.1% (inactive); for `O=C1OCC2=C1C(c1ccc3c(c1)OCO3)Sc1ccccc1N2` (stereo not given), -14.4% (inactive). Regarding `O=S(=O)(Nc1nc2ccccc2nc1NCc1ccco1)c1ccc(Cl)cc1`, the cytotoxicity is 20.9% (inactive). To `CC(C)c1nc(SCc2c(F)cccc2Cl)c2c(=O)n(C)c(=O)n(C)c2n1` belongs 70.4% (active); to `Cn1nnnc1CCOCCc1nnnn1C`, 14.6% (inactive); to `c1ccc2c3c([nH]c2c1)-c1[nH]ncc1CC3`, 50.2% (active).

With `COCCOC(=O)c1[nH]c2c(c1C)C(=O)CC(c1ccccc1)C2` (stereo not given), the cytotoxicity is 71.5% (active). `C=CCOC(=O)c1[nH]c2c(c1C)C(=O)CC(c1cc(OC)c(OC)c(OC)c1)C2` (stereo not given): the cytotoxicity is -9.9% (inactive). Take `Cc1cc(N2C(=O)C(=O)/C(=C(/O)c3ccc(F)cc3)C2c2ccc(Cl)cc2)no1` (stereo not given): the cytotoxicity is 37.6% (inactive). For `CCCCC(=O)O[C@]1(C(=O)CO)CC[C@H]2[C@@H]3CCC4=CC(=O)CC[C@]4(C)[C@H]3[C@@H](O)C[C@@]21C` the value was -3.2% (inactive). In the case of `Cc1ccc(-c2cc(-c3ccc(C)o3)nc(N)c2C#N)cc1`, the cytotoxicity is -2.5% (inactive). Regarding `COC(=O)c1cc(NC(=O)C2CC=CCC2C(=O)O)cc(C(=O)OC)c1` (stereo not given), the cytotoxicity was -9.5% (inactive).
